This is one part of a sample in which hits are shown more often than they occur.
Dicer processing: blocks human Dicer maturation of pre-miR-21; cat-ELCCA pre-miR-21 Dicer processing, chemiluminescence; stronger effect = higher value; z-score at 25 µM; hit rate 6% among 47,000; AID 1347074; in the data active = z-score above about 3, passing the limit was not always enough;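 also: higher signal means more uncleaved substrate so more Dicer inhibition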
Of the large screens only hits and unclear results are named; the others gave an inactive call.

Cc1nn2c(N)cc(-c3ccccc3)nc2c1-c1ccccc1	Dicer processing 3.76
COc1ccccc1N1CCN(c2nnc(C)c3ccccc23)CC1	none
COc1cc(CNCCSc2nnnn2C)ccc1OCc1cccc(Cl)c1	none
CCOC(=O)C1=C(C(=O)OCC)SC(=C2C(=S)C(C)(C)N(C(C)=O)c3cc(C)ccc32)S1	Dicer processing 3.39
Fc1ccc(Oc2cc(C(F)(F)F)nc3c(Br)cccc23)cc1	none
Cc1ccc(-c2cc(=O)c3c(=O)n(-c4ccccc4)[nH]c3[nH]2)cc1	none
Cc1cc(OCc2nc(-c3ccc(-n4cccc4)cc3)no2)cc(C)c1Cl	none
CCOC(=O)c1cc(-c2ccccc2)sc1NC(=O)Nc1ccccc1	none
O=[N+]([O-])c1cc(F)ccc1/C=C/N1CCCC1	none
COc1cc(C(=O)NNC(=O)Nc2c(-c3c(Cl)cccc3Cl)noc2C)cc(OC)c1OC	none
O=C(Oc1ccccc1Oc1ccc(C(F)(F)F)cc1[N+](=O)[O-])c1cc2ccccc2s1	none
Cc1ccc(C(=O)/C=C/C=C/C=C/N(C)C)cc1	Dicer processing 4.51
CC(C)(C)OC(=O)NC(COCc1ccccc1)C(=O)NCc1ccccc1 (stereo not given)	none
O=C(O)c1nn2c(c1Br)NC(c1ccccc1)CC2C(F)(F)F (stereo not given)	none
O=C(Nc1ccc2oc(-c3ccc(F)cc3)nc2c1)c1ccc([N+](=O)[O-])o1	Dicer processing 3
CSc1scc(NC(=O)Nc2ccc(OC(F)(F)F)cc2)c1S(=O)(=O)C(C)C	none
Cc1cc2n(n1)C(c1ccc(O)c(O)c1)Nc1ccccc1-2 (stereo not given)	Dicer processing 6.61
COC(=O)C1=C(O)CSC1=Nc1ccccc1	none
CN(C)c1ccc(/C=C/C2=Nc3ccccc3C2(C)C)cc1	none
O=C(CCc1ccc(O)cc1)NNC(=S)Nc1ccc(F)cc1	none
CN(C)/C=N/C(=S)Nc1cccc(C(F)(F)F)c1	Dicer processing 4.9
Cc1ccc(/C(O)=C2\C(=O)C(=O)N(CCCN3CCOCC3)C2c2ccco2)cc1 (stereo not given)	Dicer processing 3.3
CC1(C)CC(=O)C2=C(C1)Nc1cc3c(cc1C2c1ccc(Br)cc1)OCO3 (stereo not given)	Dicer processing 4.7
CC(=O)C1C(=O)c2cccc([N+](=O)[O-])c2C1=O (stereo not given)	none
O=C(CSc1n[nH]c(=O)n1-c1ccccc1)c1ccc2c(c1)OCCO2	none
CCCc1c(NC(=O)Nc2ccc(F)cc2)cnn1-c1ccccc1	none
O=C(Nc1ccc(-c2nc3cc(Cl)ccc3o2)cc1)c1ccc([N+](=O)[O-])o1	none
CSc1sc(C)cc1C1C(C#N)=C(N)N(c2cccnc2)C2=C1C(=O)CC(c1ccccc1)C2 (stereo not given)	Dicer processing 5.8
COC(=O)c1scc2c(Sc3nccn3C)cc(C(F)(F)F)nc12	none
COc1ccc(OC)c(C2CC(c3ccc(Br)cc3)=NN2C(=O)CCCC(=O)O)c1 (stereo not given)	none
CCN1C(=O)C2(/C(=C(/O)c3ccc(C)c(F)c3)C(=O)C(=O)N2CC2CCCO2)c2ccccc21 (stereo not given)	none
O=C(Oc1ccc2cc(Br)ccc2c1)c1ccncc1	none
COc1cc(N=C(N)N=C(N)N)cc(OC)c1OC	none
CCOC(=O)C(NC(=O)c1ccccc1Cl)(Nc1cccc(C)n1)C(F)(F)F (stereo not given)	none
Cc1nc2c(cnn2-c2ccccc2)c(=O)n1-c1cccc2ccccc12	Dicer processing 3.2
Cc1ccc(OCCSc2nc(N)cc(N)n2)c(C(C)C)c1	Dicer processing 4.87
Cc1ccc(C(=O)N2CCN(c3ncnc4cc(-c5ccc(C(C)(C)C)cc5)sc34)CC2)cc1	none
Cc1ccc2c(c1)-c1cc(C)nn1C(c1ccc(O)cc1)N2 (stereo not given)	none
CSc1cc(C(C)(C)C)nn1C(=O)c1ccc(Cl)cc1	none
CCCC12CN3CC(CCC)(CN(C1)C3c1ccc(O)cc1)C2=O (stereo not given)	none
Cn1nccc1NS(=O)(=O)c1ccccc1	none
CC(C)(C)SCCNC(=S)NCCO	none
CCOc1nccc(C(F)(F)F)c1C(=O)N(CC)c1c(C)cccc1C	none
Cn1c(=O)c2c(-c3ccccc3)n(-c3ccc(O)cc3)cc2n(C)c1=O	none
NC(=O)c1c(NC(=O)c2ccc(F)cc2)sc2c1CCCC2	none
CCCCCCCCC(=O)Nc1nc2c(s1)CCc1ccccc1-2	none
CC(C)COC(=O)C(C)Oc1ccc2c(=O)c(Oc3ccccc3Cl)coc2c1 (stereo not given)	none
COc1cc(C2CC(=O)Nc3nc(N)[nH]c(=O)c32)ccc1OCc1ccccc1 (stereo not given)	none
CC(C)NC(=O)Nc1csc(-c2ccc(C(F)(F)F)cc2)n1	none
CCN(C(=O)c1cnc(NC)cc1C(F)(F)F)c1ccc(Cl)cc1Cl	none
Oc1ccccc1CNc1nc2c(s1)CCc1ccccc1-2	Dicer processing 4.27
O=C(CSc1nnnn1-c1ccccc1)Nc1cccc(F)c1	none
O=c1oc2c(-c3ccccc3F)cc(O)cc2s1	none
CS(=O)(=O)NCCSc1nnnn1-c1ccccc1	none
O=C(NOC(=O)c1cccs1)c1ccco1	none
Cc1ccc(CN2C(=O)C(O)(c3c(C)[nH]c4ccccc34)c3ccccc32)cc1 (stereo not given)	none
O=C(CCc1ccc(O)cc1)NNC(=S)NCCc1ccccc1	none
Cc1nc2cc(Cl)ccc2n1CO	none
COc1ccc(N2C(=O)C3C4c5ccccc5C(CO)(c5ccccc54)C3C2=O)cc1 (stereo not given)	none
